# Assay results taken from PubChem BioAssay AID1004 (SRMLSC, 2008).
# Calls of active or inactive are those of the source.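 How the source made its calls: active means viability at 10 µM of 29.74% or lower, 3 SD below the compound median; inactive means the rest.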
# Assay: viability of HCT116 lacking mutant beta-catenin – cell-based, DP diverse set, validation, pilot screen (AID 1004)
# Conditions: HCT116 (mutant beta-catenin deleted) viability, CellTiter-Glo, 60 h; at 10 µM; stronger effect = lower value
row,SMILES,viability
1,NS(=O)(=O)c1cc(C(=O)O)c(NCc2ccco2)cc1Cl,96.3% (inactive)
2,COc1ccc(-c2cc(C(=O)O)no2)cc1,99.2% (inactive)
3,C=C1CC[C@H](O)C/C1=C/C=C1\CCC[C@]2(C)[C@@H]([C@H](C)CCCC(C)C)CC[C@@H]12,104% (inactive)
4,O=C(O)c1cc([N+](=O)[O-])ccc1NCCCc1ccccc1,99.6% (inactive)
5,Cn1cnc2c(NCc3ccccc3)nc(NCCO)nc21,103% (inactive)
6,CC[n+]1c(-c2ccccc2)c2cc(N)ccc2c2ccc(N)cc21,51.3% (inactive)
7,COc1ccc2c3c1O[C@H]1C[C@@H](O)C=C[C@@]31CCN(C)C2,94% (inactive)
8,CCC(C)CCCCC(=O)N[C@@H](CCN)C(=O)N[C@H](C(=O)N[C@@H](CCN)C(=O)N[C@H]1CCNC(=O)C([C@@H](C)O)NC(=O)[C@@H](CCN)NC(=O)[C@H](CCN)NC(=O)[C@H](CC(C)C)NC(=O)[C@@H](CC(C)C)NC(=O)[C@H](CCN)NC1=O)[C@@H](C)O (stereo partly drawn),94.3% (inactive)
9,COc1c(C)c2c(c(O)c1C/C=C(\C)CCC(=O)O)C(=O)OC2,49.1% (inactive)
10,O=C1OC2(c3ccc(O)cc3Oc3cc(O)ccc32)c2ccccc21,96.5% (inactive)
11,C=CCc1ccc(O)c(-c2cc(CC=C)ccc2O)c1,99.2% (inactive)
12,CC(C)=CCC/C(C)=C/COc1ccc2ccc(=O)oc2c1,96.8% (inactive)
13,Nc1nc2ncc(CNc3ccc(C(=O)NC(CCC(=O)O)C(=O)O)cc3)nc2c(=O)[nH]1 (stereo not drawn),95.3% (inactive)
